Calls of active or inactive are those of the source. Unless noted, how the calls were made is not given here.
Legend:
[1] = HepG2 liver cancer cell viability effects, profiling panel, resazurin fluorescence, 24 h, PK04 Diversity Set (AID 1172); settings: higher = more signal
[2] = basal S. cerevisiae growth modulation, no modifier, primary screen, OD600, strain BY4716, 24 h, basal condition (AID 1173); settings: OD600, 24 h, higher = more signal, called active from +8 up or from −8 down
[3] = MM1S myeloma cell viability, profiling panel, resazurin fluorescence, basal, 24 h, PK04 Diversity Set (AID 1174); settings: higher = more signal, called active from +8 up or from −8 down;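 further: MM1S multiple myeloma cell line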
[4] = target: Dihydroorotate dehydrogenase (quinone), mitochondrial (Plasmodium falciparum (isolate 3D7)) (UniProt Q08210); test: PfDHODH enzyme inhibitors, primary screen, biochemical, C-terminal His tag, absorbance 600 nm (AID 1175); settings: DCIP absorbance 600 nm, higher = more signal, called active from +8 up or from −8 down;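 further: recombinant parasite enzyme with a five histidine tag at its C terminus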
Dihydroorotate dehydrogenase (quinone), mitochondrial (Plasmodium falciparum (isolate 3D7)), sequence (Q08210 whole entry, looked up): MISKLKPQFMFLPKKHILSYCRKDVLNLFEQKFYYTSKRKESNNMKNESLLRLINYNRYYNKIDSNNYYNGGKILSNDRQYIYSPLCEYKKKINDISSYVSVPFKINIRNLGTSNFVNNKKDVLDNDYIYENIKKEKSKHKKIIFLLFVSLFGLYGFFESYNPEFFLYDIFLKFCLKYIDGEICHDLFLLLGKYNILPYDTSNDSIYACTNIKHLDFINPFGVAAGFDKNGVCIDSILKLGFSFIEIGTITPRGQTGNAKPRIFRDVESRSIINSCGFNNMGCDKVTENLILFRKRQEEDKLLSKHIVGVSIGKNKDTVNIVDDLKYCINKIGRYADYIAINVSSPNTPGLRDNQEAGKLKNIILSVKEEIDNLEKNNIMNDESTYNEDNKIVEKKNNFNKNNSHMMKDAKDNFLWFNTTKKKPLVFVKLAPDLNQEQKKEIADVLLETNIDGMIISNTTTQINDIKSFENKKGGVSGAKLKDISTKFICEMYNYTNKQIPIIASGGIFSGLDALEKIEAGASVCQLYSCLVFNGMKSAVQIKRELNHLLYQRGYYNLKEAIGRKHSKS

[5] = P. aeruginosa biofilm formation inhibitors, primary screen, strain PAO1, LB-PBS medium, absorbance 600 nm (AID 1176); settings: P. aeruginosa PAO1 growth/biofilm, A600, 12 h; higher = more signal
[6] = S. cerevisiae RM11-1a growth modifiers, primary screen, strain RM11-1a, OD600, basal, 24 h (AID 1177); settings: OD600, 24 h, higher = more signal, called active from +8 up or from −8 down;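 further: cultures grown under basal conditions with no added stressor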
[7] = E. coli acrAB mutant growth effects, primary screen, E. coli filamentation inducers, strain DRC39, OD650, 24 h (AID 1178); settings: higher = more signal, called active from +8 up or from −8 down;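 further: growth measured as culture turbidity by optical density at 650 nm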
[8] = E. coli acrAB mutant growth effects, primary screen, E. coli filamentation inducers, strain DRC39, OD650, 48 h (AID 1179);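 further: screen aims at cell division blockers that make cells filament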; settings: E. coli DRC39 delta-acrAB growth, higher = more signal, called active from +8 up or from −8 down
[9] = RPMI8226 myeloma cell viability, profiling panel, resazurin fluorescence, basal, 24 h, PK04 Diversity Set (AID 1180); settings: higher = more signal;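 further: RPMI8826 multiple myeloma cell line at 5000 cells per well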
[10] = target: E3 ubiquitin-protein ligase XIAP (Homo sapiens) (UniProt P98170); test: XIAP binders, primary screen, biophysical, small-molecule microarray, fluorescence 635 nm (AID 1181); settings: small-molecule microarray binding, higher = more signal;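 further: score merges 667 nm emission and signal to noise over triplicate slides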
E3 ubiquitin-protein ligase XIAP (Homo sapiens), sequence (P98170 whole entry, looked up): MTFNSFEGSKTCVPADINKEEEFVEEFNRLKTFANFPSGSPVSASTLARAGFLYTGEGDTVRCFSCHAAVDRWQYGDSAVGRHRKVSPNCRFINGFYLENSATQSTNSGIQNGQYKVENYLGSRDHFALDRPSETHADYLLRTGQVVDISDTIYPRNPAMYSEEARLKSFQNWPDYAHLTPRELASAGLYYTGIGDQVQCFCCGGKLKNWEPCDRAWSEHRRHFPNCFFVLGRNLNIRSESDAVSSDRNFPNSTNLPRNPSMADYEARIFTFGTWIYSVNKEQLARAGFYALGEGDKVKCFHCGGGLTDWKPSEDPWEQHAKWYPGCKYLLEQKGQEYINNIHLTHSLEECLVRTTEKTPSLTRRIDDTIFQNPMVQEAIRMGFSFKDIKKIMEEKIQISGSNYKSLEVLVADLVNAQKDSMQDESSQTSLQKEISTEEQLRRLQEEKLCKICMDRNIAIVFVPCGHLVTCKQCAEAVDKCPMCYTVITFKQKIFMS

[11] = system: XIP peptide (Xip251-270) binding; test: small-molecule binders of XIP peptide, primary screen, biochemical, small-molecule microarray, fluorescence 635/667 nm, 0.1 µg/mL protein (AID 1182); settings: fluorescent protein binding, 635 nm, higher = more signal, called active from +8 up or from −8 down
XIP peptide (Xip251-270) = test: small-molecule binders of XIP peptide, primary screen, biochemical, small-molecule microarray, fluorescence 635/667 nm, 0.5 µg/mL protein (AID 1183); settings: small-molecule microarray binding, fluorescence 635 nm; higher = more signal
[12] = Plasmodium falciparum growth inhibition, primary screen, strain 3D7, DAPI fluorescence, 100 nL (AID 1184);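 further: parasites grown inside human red blood cells in medium with human serum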; settings: P. falciparum 3D7 growth, 3 d, higher = more signal
[13] = target: Homeobox protein Hox-A13 (Mus musculus) (UniProt Q62424); test: inhibitors of HoxA13-DNA binding, primary screen, biochemical, fluorescence polarization, labeled oligonucleotide (AID 1185); settings: 15 min, higher = more signal, called active from +8 up or from −8 down
Homeobox protein Hox-A13 (Mus musculus), sequence (Q62424 whole entry, looked up): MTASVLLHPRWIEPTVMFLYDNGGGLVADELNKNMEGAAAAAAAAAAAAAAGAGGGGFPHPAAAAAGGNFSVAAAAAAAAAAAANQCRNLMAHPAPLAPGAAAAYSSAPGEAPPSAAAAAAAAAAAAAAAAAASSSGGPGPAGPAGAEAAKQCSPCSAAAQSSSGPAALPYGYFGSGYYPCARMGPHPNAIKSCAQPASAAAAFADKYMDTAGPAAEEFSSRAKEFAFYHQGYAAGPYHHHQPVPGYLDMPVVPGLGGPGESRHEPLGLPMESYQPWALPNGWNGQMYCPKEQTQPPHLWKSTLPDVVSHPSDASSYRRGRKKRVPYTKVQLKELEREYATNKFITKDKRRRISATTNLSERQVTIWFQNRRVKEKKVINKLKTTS

[14] = inhibitors of hydroxyurea-induced Chk1 phosphorylation, primary screen, imaging, HeLa, phospho-Chk1 antibody, percent positive cells (AID 1186); settings: hydroxyurea-induced phospho-Chk1 immunofluorescence imaging, higher = more signal
[15] = inhibitors of hydroxyurea-induced Chk1 phosphorylation, primary screen, imaging, HeLa, phospho-Chk1 nuclear intensity (AID 1187); settings: hydroxyurea-induced phospho-Chk1 immunofluorescence imaging, higher = more signal

Structure (SMILES) | z-score [1] | z-score [2] | z-score [3] | composite z-score [4] | z-score [5] | z-score [6] | z-score [7] | z-score [8] | z-score [9] | composite z-score [10] | composite z-score [11] | composite z-score (XIP peptide (Xip251-270)) | z-score [12] | z-score [13] | z-score [14] | z-score [15]
COCCOC(=O)N1C(=O)[C@@]2(c3cc(C#Cc4ccc(OC)cc4)ccc31)[C@H](C(=O)Nc1nc3ccccc3s1)[C@H]1C(=O)O[C@H](c3ccccc3)[C@H](c3ccccc3)N1[C@@H]2c1ccc(O)cc1 | -0.154 | -0.43 (inactive) | 0.529 (inactive) | 1.17 (inactive) | 0.609 (inactive) | 0.735 (inactive) | 0.275 (inactive) | -0.591 (inactive) | 0.85 | 0.012 | -0.363 (inactive) | 0.748 | -1.89 | -0.829 (inactive) | -0.519 (inactive) | -0.999 (inactive)
[N-]=[N+]=NCc1ccccc1C[C@]1(C(N)=O)N=C(c2ccc(OCCCO)cc2)O[C@H]1c1ccccc1 | 1 | -0.198 (inactive) | -0.726 (inactive) | 0.921 (inactive) | -0.786 (inactive) | 1.4 (inactive) | 0.146 (inactive) | 0.98 (inactive) | -0.581 | 0.1 | 0.594 (inactive) | 0.692 | -1.42 | -6.49 (inactive) | 0.0449 (inactive) | 0.43 (inactive)
CN1C(=O)C2C=CC(C(O)c3cccc4ccccc34)N(N3CCCCC3)C2C1=O (centres undefined) | -0.908 | 1.51 (inactive) | -1.41 (inactive) | -0.0243 (inactive) | -0.0625 (inactive) | -0.334 (inactive) | -0.619 (inactive) | -0.456 (inactive) | -1.74 | 0.0077 | 0.356 (inactive) | 0.749 | 0.83 | -4.64 (inactive) | 0.906 (inactive) | 0.271 (inactive)
CCOC(=O)c1ccc(NC(=O)O[C@H]2[C@H](OC(=O)Nc3ccc4c(c3)OCO4)[C@H](OC(=O)Nc3ccc4c(c3)OCO4)[C@@H](OC)O[C@@H]2CO)cc1 | -1.09 | 1.12 (inactive) | -1.55 (inactive) | -0.57 (inactive) | 0.95 (inactive) | 1.57 (inactive) | 1.11 (inactive) | 0.311 (inactive) | -1.36 | 0.32 | 1.4 (inactive) | 0.863 | -2.28 | -6.83 (inactive) | -0.306 (inactive) | 0.101 (inactive)
[N-]=[N+]=NCc1ccccc1[C@H]1OC(c2ccc(OCCCO)cc2)=N[C@@]1(CCS(=O)(=O)c1ccccc1)C(=O)N1CCCCC1 | -0.0145 | 0.285 (inactive) | -1.55 (inactive) | 0.716 (inactive) | 0.659 (inactive) | 1.77 (inactive) | -0.132 (inactive) | -0.846 (inactive) | -0.661 | 0.0593 | 0.447 (inactive) | 0.757 | -2.46 | -3.76 (inactive) | -0.0013 (inactive) | -0.0087 (inactive)
C[C@H]1NC(=O)[C@@]23C(=O)N[C@@H](Cc4ccccc4)C2[C@H](C)[C@@]2(C)O[C@H]2C3/C=C/C/C=C\CNC(=O)[C@H](Cc2ccccc2)NC1=O (some centres undefined) | -0.466 | 0.303 (inactive) | -0.0253 (inactive) | 0.226 (inactive) | 1.24 (inactive) | 1.31 (inactive) | 0.513 (inactive) | 0.32 (inactive) | 0.0583 | 0.104 | 0.0017 (inactive) | 0.424 | -1.4 | -7.15 (inactive) | 0.116 (inactive) | 0.368 (inactive)
CO[C@H]1O[C@H](CO)[C@@H](OC(=O)Nc2ccccc2-c2ccccc2)[C@H](OC(=O)Nc2ccc3c(c2)OCO3)[C@H]1OC(=O)Nc1ccc2c(c1)OCO2 | -0.396 | 1.66 (inactive) | -0.262 (inactive) | -0.763 (inactive) | 3.65 (inactive) | 2.5 (inactive) | 1.2 (inactive) | 0.0265 (inactive) | -0.564 | 0.25 | 0.886 (inactive) | 0.892 | -1.6 | -9.89 (active) | -0.356 (inactive) | -0.272 (inactive)
O[C@@H](Cc1ccccc1)[C@@H](/C=C/C1CC1)N(CC#Cc1ccccc1)Cc1cccc(Cl)c1 | 2.5 | 0.465 (inactive) | 1.61 (inactive) | -0.312 (inactive) | -0.131 (inactive) | 0.438 (inactive) | 0.839 (inactive) | 1.01 (inactive) | 2.06 | -0.0931 | -0.16 (inactive) | -0.646 | -1.27 | 0.493 (inactive) | 0.0959 (inactive) | 0.043 (inactive)
COCCOC(=O)N1C(=O)[C@@]2(c3cc(C#CC4=CCCCC4)ccc31)[C@H](C(=O)N1CCCCCCC1)[C@H]1C(=O)O[C@H](c3ccccc3)[C@H](c3ccccc3)N1[C@@H]2c1ccc(O)cc1 | 0.0166 | 0.566 (inactive) | 0.0499 (inactive) | -1.67 (inactive) | 1.51 (inactive) | 0.396 (inactive) | -0.698 (inactive) | -0.863 (inactive) | -0.258 | -0.0025 | 0.179 (inactive) | 0.695 | -1.72 | 2.25 (inactive) | -0.525 (inactive) | -0.932 (inactive)

From PubChem BioAssay
